# Inconclusive results are not listed. Entries that show only a call come without a potency. Active and inactive are the calls of the source. Unless noted, calls come from the whole dose curve; as a rule, active = well fitted curve in the direction sought with a large enough effect; inconclusive = small, poorly fitted or top-dose-only effect, or another doubt; inactive = no such curve, though single readings can be large; an effect the other way counts as inactive or inconclusive.
# Experiments:
# [1] = OV-SAHO Cancer Cell Toxicity qHTS against the NCATS CANVASS Library (AID 1347348); note: nearly all actives have a fitted effect of over 55% in size; note: potency is the fitted concentration of half-maximal effect
# Outline: (§1)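 Step one: seed 1000 cells per well. Step two: incubate 4 h. Step three: add test compounds in 11 concentrations. Step four: culture 72 h, then add CellTiter-Glo and record luminescence after 15min.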
# [2] = U-118MG Cancer Cell Toxicity qHTS against the NCATS CANVASS Library (AID 1347351)
# Outline: as §1
# [3] = UWB1.289-WTBRCA1 Cancer Cell Toxicity qHTS against the NCATS CANVASS Library (AID 1347354)
# Outline: (§2)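 Luminescent ATP read-out (CellTiter-Glo, 15min at room temperature) measures survival after cells face an 11-point compound series for 72 hours at 37 degrees C/5% CO2.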
# [4] = qHTS for inhibitors of Wild type Zika virus screened against the NCATS CANVASS Library (AID 1347396);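 note: ATP luminescence of surviving cells so rescue from viral cell killing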
# Outline: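 Protection against wild-type Zika cytopathic effect is measured in African green monkey Vero 766 cells exposed to an 11-point compound series. Surviving cells are quantified by CellTiter Glo luminescence after 72 h.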
# [5] = Viability qHTS for inhibitors of the SERCaMP assay screened against the NCATS CANVASS Library (AID 1347400); note: nearly all actives have a fitted effect of over 70% in size; note: potency is the fitted concentration of half-maximal effect
# Outline: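 SH-SY5Y SERCaMP MJH297 cells, 1000/well; 4 h settle, 37C/5% CO2; pin-transferred cpds; 48 h; CellTiter-Glo lum. Pos ctrl bortezomib 0.0001 - 4.6 uM.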
# [6] = J3T Cancer Cell Toxicity qHTS against the NCATS CANVASS Library (AID 1347371);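 note: J3T is a canine glioma cancer cell line seeded at 500 cells per well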
# Outline: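 Cells plated at 500 per well, compounds pin-transferred, plates incubated 72 hr at 37C, then CellTiterGlo added and luminescence read to measure ATP content.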
# [7] = target: Nuclear receptor subfamily 1 group I member 3 (Homo sapiens) (UniProt Q14994); assay: qHTS for Constitutive Androstane Receptor (CAR) Antagonist screened against the NCATS CANVASS Library (AID 1347372); note: potency is the fitted concentration of half-maximal effect;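 for activity change, negative = inhibition: cells stimulated with 50 nM CITCO agonist so inhibition reflects antagonism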
# Chain of Nuclear receptor subfamily 1 group I member 3 (Homo sapiens) (Q14994 whole entry, looked up): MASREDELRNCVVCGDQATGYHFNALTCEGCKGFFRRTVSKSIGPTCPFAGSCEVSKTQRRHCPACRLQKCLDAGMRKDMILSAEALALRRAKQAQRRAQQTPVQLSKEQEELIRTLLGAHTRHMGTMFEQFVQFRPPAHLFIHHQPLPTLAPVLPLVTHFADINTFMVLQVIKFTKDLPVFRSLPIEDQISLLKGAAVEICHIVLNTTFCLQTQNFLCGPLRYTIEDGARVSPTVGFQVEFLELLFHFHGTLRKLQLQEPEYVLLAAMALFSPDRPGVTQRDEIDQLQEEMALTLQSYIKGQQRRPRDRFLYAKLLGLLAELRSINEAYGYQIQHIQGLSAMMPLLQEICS
# Outline: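 HepG2 cells stably carrying hCAR and CYP2B6-2.2kb luciferase reporter, 2500 cells/well, compound with 50 nM CITCO agonist for 24hr at 37C. ONE-Glo luminescence measured CAR activity; CellTiter-Fluor read viability.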
# [8] = qHTS for Antimalaria activity screened against the NCATS CANVASS Library (AID 1347380); note: nearly all actives have a fitted effect of over 40% in size; note: potency is the fitted concentration of half-maximal effect;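 for activity change, negative = inhibition: Plasmodium falciparum strain Dd2 asexual parasites grown in red blood cells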
# Outline: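 Dd2 strain, infected erythrocytes 2.5% Hct final / 0.3% parasitemia. 11-pt qHTS titration, 72 h, 37C, 5% O2, 5% CO2. Lysis buffer + SYBR Green, 18 h, fluorescence 485/535 nm.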
# [9] = system: NAD(P)H diaphorase (Clostridium kluyveri); assay: Diaphorse counterscreen qHTS: Assay Interference Panel against the NCATS CANVASS Library (AID 1347362)
# Outline: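 Clostridium kluyveri diaphorase in PBS + 0.01% Tween-20 preincubated 15 min with compounds. Resazurin and NADH then added for 5 min at room temperature in the dark; resorufin fluorescence read (ex 525, em 598).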
# [10] = qHTS for Inflammasome Signaling Inhibitors: IL-1-beta AlphaLISA screen against the NCATS CANVASS Library (AID 1347379);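 note: human THP-1 cells primed with LPS then triggered with ATP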;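 for activity change, negative = inhibition: secreted IL-1B measured as AlphaLISA emission at 615 nm; lower signal means less IL-1B release which is the wanted effect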
# Outline: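 THP-1 cells pretreated 1 hr with compound (up to 57.5 uM final), then stimulated with LPS (250 ng/mL final) and ATP (1.25 mM final). Secreted IL-1B measured by AlphaLISA after 16 hr; glyburide as positive control.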
# [11] = HPAF-II Cancer Cell Toxicity qHTS against the NCATS CANVASS Library (AID 1347346); note: nearly all actives have a fitted effect of over 55% in size; note: potency is the fitted concentration of half-maximal effect
# Outline: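 Luminescence from CellTiter-Glo, added after 72 h compound exposure and a 15 min room-temperature incubation, served as the viability readout. HPAF-II cells (1000/well) received an 11-point concentration series.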
# [12] = Panc-1005 Cancer Cell Toxicity qHTS against the NCATS CANVASS Library (AID 1347349); note: nearly all actives have a fitted effect of over 60% in size; note: potency is the fitted concentration of half-maximal effect
# Outline: as §1
# [13] = COV-362 Cancer Cell Toxicity qHTS against the NCATS CANVASS Library (AID 1347352)
# Outline: as §2
# [14] = Vero-766 cells viability qHTS against the NCATS CANVASS Library: Counterscreen for Zika virus inhibition assay (AID 1347394); note: nearly all actives have a fitted effect of over 60% in size
# Outline: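 Counterscreen for toxicity: Vero 766 cells exposed 72 h to an 11-point compound series, viability by CellTiter-Glo.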
# [15] = SDT Cancer Cell Toxicity qHTS against the NCATS CANVASS Library (AID 1347365); note: potency is the fitted concentration of half-maximal effect; nearly all actives have a fitted effect of over 60% in size
# Outline: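 qHTS, SDT dog glioma line, 500 cells/well; cpds 11 pts; 72 hr, 37C, 5% CO2; CellTiterGlo ATP luminescence.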
# [16] = qHTS Assay for Lipid Storage Modulators (AID 1519; calls by dose curve); conditions: Drosophila S3 cells, BODIPY lipid droplet/cell ratio, laser cytometry, cells loaded with oleic acid; for activity change, negative = inhibition: at 57.5 µM (top of the series)
# Outline: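 Cells seeded at 5,000 per well were treated with compounds over a concentration series and loaded with oleic acid (400 uM, as added). Lipid droplet fluorescence (488 nm excitation, 500-530 nm channel) was read by laser-scanning cytometry and normalized to 20 uM Triacsin C.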
# [17] = NCATS anti-infectives library activity on the primary C. elegans qHTS viability assay (AID 1745855; calls by dose curve; note: potency is the fitted concentration of half-maximal effect)
# Outline: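 Viability read-out is GFP fluorescence of PE254-GFP-FLuc C. elegans, measured by laser cytometry (488 nm) at day 0, 3 and 7. Ten L1 worms per well were incubated 7 days at 21 °C with compounds and bacterial capsules in S medium.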
# [18] = qHTS profiling for inhibitors of Plasmodium falciparum proliferation (AID 504749); note: potency is the fitted concentration of half-maximal effect; for all read-outs here: nearly all actives have a fitted effect of over 60% in size; conditions: P. falciparum in erythrocytes, SYBR Green DNA, 72 h; for activity, negative = inhibition: at 28.7 µM (top of the series)
# Outline: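 P. falciparum-infected erythrocytes (0.3% parasitemia, 2.5% hematocrit) incubated with compound 72 h at 37 C, 5% CO2. Parasite DNA detected by SYBR Green after lysis, overnight at room temperature; normalised to 0.29 uM artemisinin and DMSO.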
# [19] = target: Calcium and integrin-binding protein 1 (Homo sapiens) (UniProt Q99828); assay: Primary qHTS for Identification of Calcium Integrin Binding Protein 1 (CIB1) Competitor (AID 1508620);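 note: GST tagged CIB1 binding a fluorescein labelled alphaIIb integrin peptide tracer; top concentration of the series differs between compounds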
# Chain of Calcium and integrin-binding protein 1 (Homo sapiens) (Q99828 whole entry, looked up): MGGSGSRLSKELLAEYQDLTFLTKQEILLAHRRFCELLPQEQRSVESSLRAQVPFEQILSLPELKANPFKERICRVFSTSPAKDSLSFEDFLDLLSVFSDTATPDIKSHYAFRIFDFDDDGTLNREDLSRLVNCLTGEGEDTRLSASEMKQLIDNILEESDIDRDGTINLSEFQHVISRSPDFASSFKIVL
# Outline: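 Fluorescence polarization competition: GST-tagged CIB1 (1 uM final) preincubated with compound 15 min at room temperature, then FITC-labelled alphaIIb peptide (100 nM final) added. After 15 min at room temperature, polarization read at Ex 480/Em 540.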
# [20] = measured here: cell count channel max response
# [21] = measured here: lipid channel max response
smiles,measurement,setting,value
COc1ccc([C@@H]2c3cc4c(cc3C[C@H](C)C2C)OCO4)cc1OC (stereo partly specified),Potency,[1],inactive
same,Potency,[2],inactive
same,Potency,[3],inactive
same,outcome,[4],inactive
same,Potency,[5],27 µM (active)
C=C1C[C@H]2O[C@@H]3[C@@H]4[C@H](CC[C@@](C)(O)[C@@H]42)[C@H](C)COC3(C)[C@@H](OC(=O)CCCCCCC)C[C@H]1O (stereo partly specified),Potency,[2],inactive
same,Potency,[3],inactive
same,Potency,[6],inactive
same,Potency,[7],inactive
same,Potency,[8],0.0059 µM (active)
same,Potency,[5],inactive
CC1=C[C@H]2[C@H]3C(=O)C(c4ccc(O)cc4)=C[C@@]3(c3ccc(O)cc3)[C@@H]1C(=O)[C@]2(C)O,Potency,[1],inactive
same,Potency,[9],inactive
same,Potency,[7],0.933 µM (active)
same,Potency,[10],inactive
same,Potency,[8],0.0019 µM (active)
same,Potency,[5],0.48 µM (active)
C=C[C@]1(C)CC[C@@H]([C@H](C)C(=O)/C=C/C(C)(C)O)O1,Potency,[11],inactive
same,Potency,[12],inactive
same,Potency,[2],inactive
same,Potency,[13],inactive
same,Potency,[3],inactive
same,Potency,[10],inactive
same,Potency,[8],inactive
same,Potency,[14],inactive
C/C(=C\[C@H](C)C(=O)/C=C/CC1CC(=O)NC(=O)C1)[C@@H]1OC(=O)CCCC/C=C/[C@H](O)[C@@H](O)[C@@H]1C,Potency,[11],18.8 µM (active)
same,Potency,[12],14.9 µM (active)
same,Potency,[9],inactive
same,Potency,[8],inactive
same,Potency,[14],inactive
same,outcome,[4],inactive
O[C@H]1C=C2[C@H]3CN(Cc4cc5c(cc43)OCO5)[C@H]2C[C@@H]1O,Potency,[9],inactive
same,Potency,[7],13.2 µM (active)
same,Potency,[8],5.29 µM (active)
same,outcome,[4],inactive
CN1CCc2cc3c(c4c2C1(C)C(=O)c1cc(O)ccc1-4)OCO3 (stereo unspecified),Potency,[9],inactive
same,Potency,[15],1.48 µM (active)
same,Potency,[14],inactive
same,outcome,[4],inactive
C/C=C/c1cc2c(c(=O)o1)C(=O)[C@@H](O)[C@H](C)O2,Potency,[1],16.7 µM (active)
same,Potency,[12],13.3 µM (active)
same,Potency,[2],inactive
same,Potency,[9],inactive
same,Potency,[15],10.5 µM (active)
same,Potency,[8],inactive
same,Potency,[14],inactive
same,Potency,[5],34 µM (active)
C/C(=C\[C@@H](C)CC/C=C/CC/C=C/C(=O)O)[C@H](O)[C@H](C)C(=O)CCCC1CC(=O)NC(=O)C1,Potency,[11],6.68 µM (active)
same,Potency,[1],inactive
same,Potency,[2],inactive
same,Potency,[13],inactive
same,Potency,[3],inactive
same,Potency,[9],inactive
same,Potency,[6],inactive
same,Potency,[7],inactive
same,Potency,[10],inactive
same,Potency,[8],inactive
same,Potency,[5],inactive
COc1cc2c(cc1OC)[C@@H](c1ccc3c(c1)OCO3)C(C)[C@@H](C)C2=O (stereo partly specified),Potency,[1],inactive
same,Potency,[12],inactive
same,Potency,[2],inactive
same,Potency,[13],inactive
same,Potency,[3],inactive
same,Potency,[9],inactive
same,Potency,[6],inactive
same,Potency,[7],inactive
same,Potency,[10],inactive
same,Potency,[14],inactive
same,Potency,[5],inactive
CC1=C(C)C(=O)OC(C(C)C2(O)CCC3C4C5OC5C5(O)CC=CC(=O)C5(C)C4CCC32C)C1 (stereo unspecified),Potency,[11],inactive
same,Potency,[2],inactive
same,Potency,[15],13.2 µM (active)
same,Potency,[7],inactive
same,Potency,[10],inactive
same,Potency,[14],inactive
same,outcome,[4],inactive
COc1ccc([C@@H]2c3cc4c(cc3C(=O)[C@H](C)C2C)OCO4)cc1OC (stereo partly specified),Potency,[1],inactive
same,Potency,[13],inactive
same,Potency,[3],inactive
same,Potency,[6],inactive
same,Potency,[10],inactive
same,outcome,[4],inactive
C=C[C@@](C)(O)CC[C@@H]1[C@@]2(C)CCCC(C)(C)[C@@H]2CC[C@@]1(C)O,"activity change, negative = inhibition",[16],-12.3% (inactive)
same,max response,[16]; [20],-15%
same,max response,[16]; [21],-21.7%
same,Potency,[1],inactive
same,Potency,[3],inactive
same,Potency,[9],inactive
same,Potency,[6],inactive
same,Potency,[14],inactive
same,outcome,[4],inactive
same,Potency,[5],inactive
CCC[C@H](NC(=O)/C(C#N)=C/c1cccc(Br)n1)c1ccccc1,Potency,[17],4.09 µM (active)
C[C@@]12C(=O)OC(=O)[C@]1(C)[C@H]1CC[C@@H]2O1,Potency,[18]; parasite line A,3.98 µM (active)
same,Potency,[18]; parasite line B,3.16 µM (active)
Cc1c(-c2cnccn2)ssc1=S,Potency,[17],inactive
CC(=O)N1c2ccc(-c3ccc(C(=O)O)cc3)cc2[C@H](Nc2ccc(Cl)cc2)C[C@@H]1C,Potency,[17],23 µM (active)
Cc1ccc(-n2c(C)cc(-c3nnc4n3CCCCC4)c2C)cc1,Potency,[19],inactive
COC1=C(OC)C(=O)C(C/C=C(\C)CC/C=C(\C)CC/C=C(\C)CC/C=C(/C)CC/C=C(\C)CC/C=C(\C)CC/C=C(\C)CC/C=C(\C)CC/C=C(\C)CCC=C(C)C)=C(C)C1=O,"activity change, negative = inhibition",[16],8.3% (inactive)
same,max response,[16]; [20],17.1%
same,max response,[16]; [21],27.6%
CN(Cc1ccccc1)C(=O)c1ccc(S(=O)(=O)Nc2ccccc2)cc1,Potency,[19],inactive
COc1ccnc2[nH]cc(C(=O)C(=O)N3CCN(C(=O)c4ccccc4)C[C@H]3C)c12,Potency,[17],inactive
CC(/C=C1\SC(=S)N(CC(=O)O)C1=O)=C\c1ccccc1,"activity, negative = inhibition",[18]; parasite line A,-3.63% (inactive)
Clc1cccc(-c2ccc(-c3nnc(CCCc4ccc5cccnc5n4)o3)cc2)c1,Potency,[19],inactive
O=C(O)c1ccc(O)c2ncccc12,Potency,[19],inactive
C[C@@H]1CC(=O)Nc2cccc(-c3cnn(C(C)(C)C)c3)c2N1,Potency,[19],inactive
C=C1CCC2[C@](C)(CO)C(O)CC[C@]2(C)C1C/C=C1/C(=O)OCC1O (stereo partly specified),"activity change, negative = inhibition",[16],2.99% (inactive)
same,max response,[16]; [20],11%
same,max response,[16]; [21],17.4%
same,"activity, negative = inhibition",[18]; parasite line A,-24.6% (inactive)
same,"activity, negative = inhibition",[18]; parasite line B,-25.9% (inactive)
COc1ccc(-n2cnc3cc(C(=O)N4CCCCC4)ccc32)cc1,Potency,[19],inactive
C[C@H]1CC2[C@@H]3CCC4=CC(=O)C=C[C@]4(C)[C@@]3(F)[C@@H](O)C[C@]2(C)[C@@]1(O)C(=O)CO (stereo partly specified),"activity change, negative = inhibition",[16],-0.272% (inactive)
same,max response,[16]; [20],-0.0442%
same,max response,[16]; [21],0.965%

# Source: PubChem BioAssay (NCATS)
